# Data as given in ChEMBL document CHEMBL3988442, “University of Dundee, Small-Polar-MMV Screening Library” (2021).
# For part of these data: Results with a measured potency or affinity are listed apart.
# What was measured:
# Set-up in all cases: scale not given: direction of the effect not stated beside the values
# [1] = biological target: Protein translocase subunit SecA (Escherichia coli (strain K12)) (UniProt P10408); assay: Assay to Identify E. coli SecA ATPase Inhibitors; type: functional; settings: 30 µM
# Sequence of Protein translocase subunit SecA (Escherichia coli (strain K12)) (P10408 whole entry): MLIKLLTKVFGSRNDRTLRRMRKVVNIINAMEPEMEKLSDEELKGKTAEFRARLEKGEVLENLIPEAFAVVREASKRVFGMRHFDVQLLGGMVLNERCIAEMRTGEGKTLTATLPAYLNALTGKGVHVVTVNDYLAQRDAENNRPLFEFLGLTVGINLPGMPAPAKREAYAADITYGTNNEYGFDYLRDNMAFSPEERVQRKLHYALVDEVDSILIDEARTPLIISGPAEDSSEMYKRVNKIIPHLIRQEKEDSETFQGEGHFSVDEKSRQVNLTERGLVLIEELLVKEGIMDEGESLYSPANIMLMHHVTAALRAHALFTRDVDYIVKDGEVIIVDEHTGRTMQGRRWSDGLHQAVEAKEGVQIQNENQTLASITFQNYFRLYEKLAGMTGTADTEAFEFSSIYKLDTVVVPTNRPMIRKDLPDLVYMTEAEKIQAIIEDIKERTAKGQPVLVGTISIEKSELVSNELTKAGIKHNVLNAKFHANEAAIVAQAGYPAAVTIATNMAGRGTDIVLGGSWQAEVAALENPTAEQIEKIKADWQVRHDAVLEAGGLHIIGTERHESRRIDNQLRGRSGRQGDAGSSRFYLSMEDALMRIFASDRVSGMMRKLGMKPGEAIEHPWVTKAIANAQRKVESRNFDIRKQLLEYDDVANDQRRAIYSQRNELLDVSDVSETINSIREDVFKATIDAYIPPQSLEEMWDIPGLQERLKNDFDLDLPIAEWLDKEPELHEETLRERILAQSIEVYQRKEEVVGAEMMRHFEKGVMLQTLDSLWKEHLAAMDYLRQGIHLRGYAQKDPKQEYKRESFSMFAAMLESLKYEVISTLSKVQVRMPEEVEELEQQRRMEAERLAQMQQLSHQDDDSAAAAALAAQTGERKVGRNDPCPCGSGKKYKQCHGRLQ
# [2] = biological target: T1, Ubiquitin-activating enzyme e1, putative (Leishmania donovani (strain BPK282A1)) (UniProt E9BSI1); assay: Leishmania donovani Ubiquitin Activating Enzyme (LdE1); type: functional; settings: 30 µM
# T1 sequence (whole entry): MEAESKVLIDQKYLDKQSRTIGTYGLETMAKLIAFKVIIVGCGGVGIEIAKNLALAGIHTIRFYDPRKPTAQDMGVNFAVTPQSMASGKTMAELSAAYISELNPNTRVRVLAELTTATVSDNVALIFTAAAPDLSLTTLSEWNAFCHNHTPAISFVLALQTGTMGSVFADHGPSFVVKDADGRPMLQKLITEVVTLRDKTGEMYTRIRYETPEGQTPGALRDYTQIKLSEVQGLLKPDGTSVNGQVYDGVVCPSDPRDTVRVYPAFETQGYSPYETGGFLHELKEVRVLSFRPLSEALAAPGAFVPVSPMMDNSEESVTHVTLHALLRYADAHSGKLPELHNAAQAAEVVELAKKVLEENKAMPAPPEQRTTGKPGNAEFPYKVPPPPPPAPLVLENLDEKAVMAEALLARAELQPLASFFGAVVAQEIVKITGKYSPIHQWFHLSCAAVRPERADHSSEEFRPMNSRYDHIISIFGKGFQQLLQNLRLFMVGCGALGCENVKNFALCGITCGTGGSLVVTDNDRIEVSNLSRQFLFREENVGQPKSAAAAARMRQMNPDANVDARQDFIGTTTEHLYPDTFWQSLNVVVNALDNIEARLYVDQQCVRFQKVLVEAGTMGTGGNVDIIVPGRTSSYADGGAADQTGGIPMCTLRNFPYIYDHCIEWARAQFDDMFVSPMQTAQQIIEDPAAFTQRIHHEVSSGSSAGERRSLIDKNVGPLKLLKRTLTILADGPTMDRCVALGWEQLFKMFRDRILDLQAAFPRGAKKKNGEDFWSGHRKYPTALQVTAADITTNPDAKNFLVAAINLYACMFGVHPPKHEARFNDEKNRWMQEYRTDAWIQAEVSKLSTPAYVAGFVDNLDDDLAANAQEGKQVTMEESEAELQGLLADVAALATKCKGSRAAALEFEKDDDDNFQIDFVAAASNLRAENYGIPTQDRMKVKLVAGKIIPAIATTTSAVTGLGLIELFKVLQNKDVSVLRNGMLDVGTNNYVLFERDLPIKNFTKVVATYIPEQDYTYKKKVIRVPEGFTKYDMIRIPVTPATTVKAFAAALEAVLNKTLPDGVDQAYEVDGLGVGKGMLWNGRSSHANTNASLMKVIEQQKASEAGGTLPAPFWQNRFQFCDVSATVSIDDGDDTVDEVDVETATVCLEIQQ
# [3] = biological target: Sialic acid-binding Ig-like lectin 9 (Homo sapiens) (UniProt Q9Y336); assay: Hs-Siglec9 ALPHAscreen SOP 20170721; settings: 10 µM
# Sequence of Sialic acid-binding Ig-like lectin 9 (Homo sapiens) (Q9Y336 whole entry): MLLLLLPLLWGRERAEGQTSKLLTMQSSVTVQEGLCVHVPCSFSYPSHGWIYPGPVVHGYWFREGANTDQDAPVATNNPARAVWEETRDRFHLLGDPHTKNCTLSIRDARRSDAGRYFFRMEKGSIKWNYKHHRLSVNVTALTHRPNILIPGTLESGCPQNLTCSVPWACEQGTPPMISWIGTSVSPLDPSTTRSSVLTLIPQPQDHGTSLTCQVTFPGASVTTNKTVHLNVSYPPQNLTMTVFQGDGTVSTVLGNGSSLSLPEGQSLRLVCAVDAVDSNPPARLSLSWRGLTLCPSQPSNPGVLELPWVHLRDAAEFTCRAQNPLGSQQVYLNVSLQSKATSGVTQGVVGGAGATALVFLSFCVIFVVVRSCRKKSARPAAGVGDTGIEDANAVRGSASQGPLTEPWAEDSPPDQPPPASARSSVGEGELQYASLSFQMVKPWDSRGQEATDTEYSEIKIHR
# [4] = system: Trypanosoma cruzi; assay: Trypanosoma cruzi phosphomannomutase and mannose-1-phosphate guanylyltransferase assay; type: functional; settings: 10 µM
# [5] = biological target: T2, Arginase-2, mitochondrial (Homo sapiens) (UniProt P78540); assay: in vitro enzyme assay to detect the production of urea directly proportional to the activity of Arginase II; type: functional; settings: 33.3 µM; note: in the data most compounds retested in dose-response had high values
# T2 sequence (whole entry): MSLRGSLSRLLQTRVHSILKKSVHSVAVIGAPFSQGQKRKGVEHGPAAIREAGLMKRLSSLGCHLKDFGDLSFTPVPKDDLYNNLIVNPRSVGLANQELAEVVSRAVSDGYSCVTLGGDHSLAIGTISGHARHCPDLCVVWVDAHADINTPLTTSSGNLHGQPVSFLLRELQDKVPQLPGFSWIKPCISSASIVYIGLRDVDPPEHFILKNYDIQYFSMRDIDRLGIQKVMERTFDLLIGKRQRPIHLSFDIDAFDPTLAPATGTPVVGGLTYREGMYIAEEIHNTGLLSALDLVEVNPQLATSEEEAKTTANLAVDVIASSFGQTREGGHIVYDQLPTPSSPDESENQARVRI
# [6] = biological target: T3, Proteasome subunit beta (Trypanosoma cruzi) (UniProt O96673); assay: Trypanosoma cruzi proteasome chymotrypsin-like activity (TcProtChymo) assay.; note: in the data most compounds retested in dose-response had high values; type: functional; settings: 9.37 µM
# T3 sequence (whole entry): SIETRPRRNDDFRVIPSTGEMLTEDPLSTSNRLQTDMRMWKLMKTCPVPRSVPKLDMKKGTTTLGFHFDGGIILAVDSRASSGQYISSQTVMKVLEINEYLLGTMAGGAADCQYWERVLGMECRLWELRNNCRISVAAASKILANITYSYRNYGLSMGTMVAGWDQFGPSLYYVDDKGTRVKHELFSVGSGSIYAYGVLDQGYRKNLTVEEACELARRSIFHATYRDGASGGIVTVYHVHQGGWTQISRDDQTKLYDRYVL
# [7] = species: Homo sapiens; assay: To identify inhibition of the IFN signalling (Jak-Stat) pathway via expression of an eGFP reporter gene under the control of an IFN-stimulated response element (ISRE) containing MxA promoter.; type: functional; settings: 30 µM
# [8] = biological target: T4, Tyrosyl-tRNA synthetase, putative (Trypanosoma cruzi (strain CL Brener)) (UniProt Q4DSP6); assay: Trypanosoma cruzi tyrosyl tRNA synthetase (TcYRS) _High Tyrosine SOP; type: functional; settings: 30 µM; note: in the data most compounds retested in dose-response had high values
# T4 sequence (whole entry): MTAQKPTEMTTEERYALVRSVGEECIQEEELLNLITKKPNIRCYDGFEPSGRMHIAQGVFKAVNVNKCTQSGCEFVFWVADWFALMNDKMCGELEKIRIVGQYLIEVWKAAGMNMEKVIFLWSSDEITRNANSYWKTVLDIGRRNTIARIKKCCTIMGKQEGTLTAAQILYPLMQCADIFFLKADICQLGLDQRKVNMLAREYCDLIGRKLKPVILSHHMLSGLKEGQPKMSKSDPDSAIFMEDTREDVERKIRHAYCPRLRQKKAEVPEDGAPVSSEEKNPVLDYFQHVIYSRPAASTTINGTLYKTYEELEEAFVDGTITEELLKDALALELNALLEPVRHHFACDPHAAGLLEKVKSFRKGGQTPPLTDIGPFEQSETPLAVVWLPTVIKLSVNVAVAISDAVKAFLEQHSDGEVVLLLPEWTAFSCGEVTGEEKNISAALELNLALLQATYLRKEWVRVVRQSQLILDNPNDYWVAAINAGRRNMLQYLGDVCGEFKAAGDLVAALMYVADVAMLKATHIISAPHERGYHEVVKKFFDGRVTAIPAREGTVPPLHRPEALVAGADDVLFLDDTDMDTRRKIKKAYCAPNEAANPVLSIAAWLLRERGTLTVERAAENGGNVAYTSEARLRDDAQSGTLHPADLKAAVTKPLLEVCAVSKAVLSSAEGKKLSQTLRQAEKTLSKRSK
# [9] = biological target: T4, Tyrosyl-tRNA synthetase, putative (Trypanosoma cruzi (strain CL Brener)); assay: Trypanosoma cruzi tyrosyl tRNA synthetase (TcYRS) SOP; type: functional; settings: 30 µM
# [10] = biological target: Chromo domain-containing protein 1 (Saccharomyces cerevisiae (strain ATCC 204508 / S288c) (Baker's yeast)) (UniProt P32657); assay: ScCHD-1 Enzyme Inhibition Assay; type: functional; settings: 30 µM; note: in the data most compounds retested in dose-response had high values
# Sequence of Chromo domain-containing protein 1 (Saccharomyces cerevisiae (strain ATCC 204508 / S288c) (Baker's yeast)) (P32657 whole entry, the tested form may be a part): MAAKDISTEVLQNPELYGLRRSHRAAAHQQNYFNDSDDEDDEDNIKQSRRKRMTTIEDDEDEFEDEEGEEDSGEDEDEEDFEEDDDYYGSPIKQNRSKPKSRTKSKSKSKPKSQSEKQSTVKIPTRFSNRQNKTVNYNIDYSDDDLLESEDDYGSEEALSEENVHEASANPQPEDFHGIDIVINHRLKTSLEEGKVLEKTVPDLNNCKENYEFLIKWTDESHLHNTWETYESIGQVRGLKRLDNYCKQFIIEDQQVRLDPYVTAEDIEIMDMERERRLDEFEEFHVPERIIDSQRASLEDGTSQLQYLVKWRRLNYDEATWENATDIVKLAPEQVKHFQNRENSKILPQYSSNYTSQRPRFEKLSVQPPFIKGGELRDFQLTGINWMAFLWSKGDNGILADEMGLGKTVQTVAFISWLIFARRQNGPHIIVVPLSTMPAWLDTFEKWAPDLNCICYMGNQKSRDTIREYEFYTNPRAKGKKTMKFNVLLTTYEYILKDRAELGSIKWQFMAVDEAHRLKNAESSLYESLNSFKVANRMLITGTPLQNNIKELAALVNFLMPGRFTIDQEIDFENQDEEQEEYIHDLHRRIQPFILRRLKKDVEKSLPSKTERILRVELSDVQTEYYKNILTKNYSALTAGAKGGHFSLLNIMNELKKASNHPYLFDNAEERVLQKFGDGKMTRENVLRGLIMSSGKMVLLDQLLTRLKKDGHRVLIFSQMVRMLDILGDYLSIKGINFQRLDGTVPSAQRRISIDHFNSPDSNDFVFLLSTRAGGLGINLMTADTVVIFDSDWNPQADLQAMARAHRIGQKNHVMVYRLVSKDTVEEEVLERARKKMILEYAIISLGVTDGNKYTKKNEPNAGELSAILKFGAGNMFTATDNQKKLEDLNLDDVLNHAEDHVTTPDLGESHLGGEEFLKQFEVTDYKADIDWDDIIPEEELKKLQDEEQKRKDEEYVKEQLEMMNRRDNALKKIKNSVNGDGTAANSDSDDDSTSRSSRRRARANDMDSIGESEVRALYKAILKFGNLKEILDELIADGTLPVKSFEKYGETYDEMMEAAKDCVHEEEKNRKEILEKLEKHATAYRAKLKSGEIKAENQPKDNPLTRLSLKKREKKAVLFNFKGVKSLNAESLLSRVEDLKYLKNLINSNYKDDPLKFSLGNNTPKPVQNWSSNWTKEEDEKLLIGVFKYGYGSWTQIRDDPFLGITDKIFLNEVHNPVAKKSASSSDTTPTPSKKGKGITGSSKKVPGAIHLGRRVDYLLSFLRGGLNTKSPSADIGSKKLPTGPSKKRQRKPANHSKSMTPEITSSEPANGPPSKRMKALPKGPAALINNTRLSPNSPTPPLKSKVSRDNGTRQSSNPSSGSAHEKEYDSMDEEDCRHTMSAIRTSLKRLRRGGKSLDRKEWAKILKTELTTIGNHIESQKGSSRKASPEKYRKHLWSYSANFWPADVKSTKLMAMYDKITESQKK
SMILES,Percent Effect [1] [%],Percent Effect [2] [%],Percent Effect [3] [%],Percent Effect [4] [%],Percent Effect [5] [%],Percent Effect [6] [%],Percent Effect [7] [%],Percent Effect [8] [%],Percent Effect [9] [%],Percent Effect [10] [%]
O=C(c1ccc(F)cc1F)N1C[C@@H](O)[C@H](N2CCOCC2)C1,-1.31,20,-7.22,-0.789,-3.1,17.9,2.56,1.06,17.5,-25.9
O=C(NCc1ccccc1-n1cccn1)N1CCN2CCCCC2C1 (stereo not given),-4.48,0,9.91,0.803,2.22,1.78,-2.71,2.63,10.3,-8
Cc1cc(N2CCC(CC(N)=O)CC2)nc(-c2ccncc2)n1,-7.29,13,10.8,-1.87,3.07,11.1,-5.86,7.84,21.2,-6.28
COC[C@@]12CC[C@@H](N3CCOCC3)C[C@H]1CCN(c1ncccc1Cl)C2,-6.53,13.5,12.5,4.56,10.8,7.02,2.53,5.85,19.5,-2.53
COc1ccc2c(c1)OC1(CCN(Cc3ccc(F)cc3)CC1)CC2=O,-2.19,14.3,-1.29,2.63,2.74,9.36,24.9,2.9,2.5,-12.1
Cc1cccc(C(=O)N2CCC(Cc3cnc4[nH]ccc4c3)CC2)n1,-4.68,12,-0.292,-3.35,4.42,9.2,2.32,3.17,7.5,-24.1
Cc1nc(CN2CCN(Cc3ccoc3)Cc3cccnc32)cs1,-1.42,-1.3,-2.07,-2.82,-4.45,12.3,10.4,1.58,-5.13,1.4
CC(C)c1nccn1-c1cccc(C2CCCN2S(=O)(=O)N(C)C)n1 (stereo not given),1.33,-17.3,-5.7,-2.76,-1.77,14.8,39.9,4.23,10,-18
CCO[C@@H]1CO[C@@]2(CCCN(S(=O)(=O)c3cccnc3)C2)C1,-2.66,11.7,-9.59,-4.97,3.64,18.3,6.27,5.79,5.13,2.99
CC(=O)N1CCc2c(nc(-c3ccncc3)nc2N(C)CC(O)CO)C1 (stereo not given),-4.98,2.7,3.26,-2.62,5.94,3.94,12.2,5.85,14.6,-4.24
Cc1c(F)cccc1CN1CCn2nc(CNC(=O)N(C)C)cc2C1,-5.26,10.8,14.7,9.21,28.3,8.05,4.47,5.85,17.1,-7.8
CN(Cc1ccccc1)CC(O)Cn1cnc2ccsc2c1=O (stereo not given),-3.3,5.13,-3.73,8.36,-0.41,1.62,17.5,0.478,1.21,3.76
